# In PMC7862700, “An all-to-all approach to the identification of sequence-specific readers for epigenetic DNA modifications on cytosine”:
# What was measured:
# Experiment in all cases: DAPPL (digital affinity profiling via proximity ligation, sequencing); 10 mM Tris-HCl pH 7.5, 50 mM NaCl, 1 mM DTT, 4% glycerol, room temperature, 30 min; GST-TFs on glutathione beads, 16-mer random dsDNA library, 0.1% formaldehyde crosslink after washing; high values mean tight binding
# FLI1 = target: T1, FLI1 (Homo sapiens, UniProt Q01543 1-452); details: protein: recombinant; tags: N-terminal GST; dsDNA, one strand shown
# T1 sequence: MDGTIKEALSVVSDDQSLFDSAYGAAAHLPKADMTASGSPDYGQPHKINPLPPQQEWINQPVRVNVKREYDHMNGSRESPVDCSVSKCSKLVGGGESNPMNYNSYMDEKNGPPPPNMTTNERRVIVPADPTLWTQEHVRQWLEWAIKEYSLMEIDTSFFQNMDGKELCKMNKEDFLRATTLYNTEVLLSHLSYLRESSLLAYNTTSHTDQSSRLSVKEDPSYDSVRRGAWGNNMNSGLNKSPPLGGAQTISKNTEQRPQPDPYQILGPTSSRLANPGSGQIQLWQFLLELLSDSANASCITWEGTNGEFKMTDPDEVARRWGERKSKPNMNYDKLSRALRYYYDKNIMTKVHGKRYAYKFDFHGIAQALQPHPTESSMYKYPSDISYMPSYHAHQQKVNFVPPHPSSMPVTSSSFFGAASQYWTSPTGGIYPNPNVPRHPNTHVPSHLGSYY
# How it was run: (§1)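 Human transcription factors fused to GST were expressed in yeast, captured on glutathione beads, given DNA barcodes and pooled with a GST-only negative control. Pools were incubated with 200 nmole of a 16-mer random double-stranded DNA library in Tris/NaCl/DTT/glycerol buffer at room temperature for 30 min. They were then washed, crosslinked with 0.1% formaldehyde, proximity-ligated (BsaI/T4 ligase, 1 h, 37 °C), PCR-amplified and sequenced on an Illumina NextSeq500. Binding signal is each 6-mer's read frequency for a factor divided by its frequency for the GST control.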
# ELK1 = target: T2, ELK1 (Homo sapiens, UniProt P19419 1-428); details: protein: recombinant; tags: N-terminal GST; dsDNA, one strand shown
# T2 sequence: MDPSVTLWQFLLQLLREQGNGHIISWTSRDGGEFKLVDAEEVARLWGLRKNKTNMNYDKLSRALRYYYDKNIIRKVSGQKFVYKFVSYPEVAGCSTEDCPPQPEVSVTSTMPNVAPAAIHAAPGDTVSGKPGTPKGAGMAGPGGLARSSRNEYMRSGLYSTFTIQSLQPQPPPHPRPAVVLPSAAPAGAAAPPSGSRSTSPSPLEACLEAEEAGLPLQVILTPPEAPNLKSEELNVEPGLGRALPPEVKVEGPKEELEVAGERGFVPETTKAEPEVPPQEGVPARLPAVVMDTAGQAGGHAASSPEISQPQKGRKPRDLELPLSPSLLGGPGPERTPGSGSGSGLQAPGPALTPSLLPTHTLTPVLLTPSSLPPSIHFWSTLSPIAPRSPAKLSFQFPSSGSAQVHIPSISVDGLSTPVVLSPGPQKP
# How it was run: as §1
# GABPA = target: T3, GABPA (Homo sapiens, UniProt Q06546 1-454); details: protein: recombinant; tags: N-terminal GST; dsDNA, one strand shown
# T3 sequence: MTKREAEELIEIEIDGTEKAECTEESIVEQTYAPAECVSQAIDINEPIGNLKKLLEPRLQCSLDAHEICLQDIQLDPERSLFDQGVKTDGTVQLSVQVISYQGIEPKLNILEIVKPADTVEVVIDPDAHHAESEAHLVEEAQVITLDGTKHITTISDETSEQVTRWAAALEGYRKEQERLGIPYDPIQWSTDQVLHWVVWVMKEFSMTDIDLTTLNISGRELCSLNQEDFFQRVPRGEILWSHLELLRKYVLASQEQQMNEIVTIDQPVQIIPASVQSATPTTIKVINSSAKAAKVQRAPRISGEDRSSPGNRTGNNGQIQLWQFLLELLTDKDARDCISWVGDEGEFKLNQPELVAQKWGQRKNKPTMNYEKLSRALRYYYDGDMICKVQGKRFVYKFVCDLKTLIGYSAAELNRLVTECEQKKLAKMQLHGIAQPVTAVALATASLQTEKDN
# How it was run: as §1
# ERG = target: T4, ERG (Homo sapiens, UniProt P11308 1-479); details: protein: recombinant; tags: N-terminal GST; dsDNA, one strand shown
# T4 sequence: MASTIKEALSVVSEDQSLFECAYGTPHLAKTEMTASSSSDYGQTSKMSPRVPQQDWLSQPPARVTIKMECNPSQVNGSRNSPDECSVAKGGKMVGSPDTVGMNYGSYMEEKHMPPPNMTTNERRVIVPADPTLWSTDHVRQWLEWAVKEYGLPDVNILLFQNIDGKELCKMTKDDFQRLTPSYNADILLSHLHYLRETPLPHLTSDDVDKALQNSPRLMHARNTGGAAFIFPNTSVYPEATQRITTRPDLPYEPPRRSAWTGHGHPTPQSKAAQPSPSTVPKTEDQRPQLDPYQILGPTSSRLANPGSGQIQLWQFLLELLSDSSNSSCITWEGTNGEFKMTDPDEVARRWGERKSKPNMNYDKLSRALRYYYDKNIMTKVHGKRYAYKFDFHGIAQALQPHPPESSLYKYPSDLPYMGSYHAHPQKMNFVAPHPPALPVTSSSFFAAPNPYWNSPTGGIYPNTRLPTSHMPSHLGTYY
# How it was run: as §1
# ELF1 = ELF1 (Homo sapiens, UniProt P32519 1-619); details: protein: recombinant; tags: N-terminal GST; dsDNA, one strand shown
# How it was run: as §1
# EHF = target: T5, EHF (Homo sapiens, UniProt Q9NZC4 1-300); details: protein: recombinant; tags: N-terminal GST; dsDNA, one strand shown
# T5 sequence: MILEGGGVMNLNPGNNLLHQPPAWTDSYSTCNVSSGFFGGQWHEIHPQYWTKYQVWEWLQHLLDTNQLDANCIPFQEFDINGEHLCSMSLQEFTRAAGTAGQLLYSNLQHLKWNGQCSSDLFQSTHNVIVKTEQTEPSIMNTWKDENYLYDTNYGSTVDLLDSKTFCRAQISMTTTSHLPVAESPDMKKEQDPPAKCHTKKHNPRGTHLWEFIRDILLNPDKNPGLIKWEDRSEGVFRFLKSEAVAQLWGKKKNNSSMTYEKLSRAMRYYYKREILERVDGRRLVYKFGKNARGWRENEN
# How it was run: as §1
# SPI1 = SPI1 (Homo sapiens, UniProt P17947 1-270); details: protein: recombinant; tags: N-terminal GST; dsDNA, one strand shown
# How it was run: as §1
# SPIB = SPIB (Homo sapiens, UniProt Q01892 1-262); details: protein: recombinant; tags: N-terminal GST; dsDNA, one strand shown
# How it was run: as §1
# ELK3 = target: T6, ELK3 (Homo sapiens, UniProt P41970 1-407); details: protein: recombinant; tags: N-terminal GST; dsDNA, one strand shown
# T6 sequence: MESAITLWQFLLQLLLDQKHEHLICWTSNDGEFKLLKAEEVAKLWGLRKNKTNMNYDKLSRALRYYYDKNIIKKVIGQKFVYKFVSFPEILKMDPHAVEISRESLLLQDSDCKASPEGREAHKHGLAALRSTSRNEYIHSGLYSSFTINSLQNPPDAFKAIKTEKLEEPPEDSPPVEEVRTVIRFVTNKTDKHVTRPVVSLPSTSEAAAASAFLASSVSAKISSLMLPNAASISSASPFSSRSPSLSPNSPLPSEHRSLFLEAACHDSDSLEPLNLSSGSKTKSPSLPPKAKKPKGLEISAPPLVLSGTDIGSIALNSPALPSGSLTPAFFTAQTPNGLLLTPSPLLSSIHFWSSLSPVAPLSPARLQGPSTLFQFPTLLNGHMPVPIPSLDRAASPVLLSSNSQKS
# How it was run: as §1
# FEV = target: T7, FEV (Homo sapiens, UniProt Q99581 1-238); details: protein: recombinant; tags: N-terminal GST; dsDNA, one strand shown
# T7 sequence: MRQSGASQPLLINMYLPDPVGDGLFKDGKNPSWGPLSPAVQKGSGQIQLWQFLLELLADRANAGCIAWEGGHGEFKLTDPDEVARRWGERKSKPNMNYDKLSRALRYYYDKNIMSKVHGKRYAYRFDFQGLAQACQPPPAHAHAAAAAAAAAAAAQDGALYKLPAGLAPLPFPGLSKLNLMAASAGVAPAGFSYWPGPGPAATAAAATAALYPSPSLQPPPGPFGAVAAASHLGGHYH
# How it was run: as §1
# ETV5 = ETV5 (Homo sapiens, UniProt P41161 1-510); details: protein: recombinant; tags: N-terminal GST; dsDNA, one strand shown
# How it was run: as §1
# HSF1 = HSF1 (Homo sapiens, UniProt Q00613 1-529); details: protein: recombinant; tags: N-terminal GST; chain copies: 3; dsDNA, one strand shown
# How it was run: as §1
# SPIC = target: T8, SPIC (Homo sapiens, UniProt Q8N5J4 1-248); details: protein: recombinant; tags: N-terminal GST; dsDNA, one strand shown
# T8 sequence: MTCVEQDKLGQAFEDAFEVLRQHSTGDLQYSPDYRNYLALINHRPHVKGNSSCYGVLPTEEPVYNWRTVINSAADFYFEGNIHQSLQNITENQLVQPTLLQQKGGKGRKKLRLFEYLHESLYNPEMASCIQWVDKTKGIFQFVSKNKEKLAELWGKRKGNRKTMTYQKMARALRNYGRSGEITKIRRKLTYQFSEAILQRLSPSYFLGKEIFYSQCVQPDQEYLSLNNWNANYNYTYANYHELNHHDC
# How it was run: as §1
# ELF4 = ELF4 (Homo sapiens, UniProt Q99607 1-663); details: protein: recombinant; tags: N-terminal GST; dsDNA, one strand shown
# How it was run: as §1
# ELK4 = target: T9, ELK4 (Homo sapiens, UniProt P28324-2 1-405); details: protein: recombinant; tags: N-terminal GST; dsDNA, one strand shown
# T9 sequence: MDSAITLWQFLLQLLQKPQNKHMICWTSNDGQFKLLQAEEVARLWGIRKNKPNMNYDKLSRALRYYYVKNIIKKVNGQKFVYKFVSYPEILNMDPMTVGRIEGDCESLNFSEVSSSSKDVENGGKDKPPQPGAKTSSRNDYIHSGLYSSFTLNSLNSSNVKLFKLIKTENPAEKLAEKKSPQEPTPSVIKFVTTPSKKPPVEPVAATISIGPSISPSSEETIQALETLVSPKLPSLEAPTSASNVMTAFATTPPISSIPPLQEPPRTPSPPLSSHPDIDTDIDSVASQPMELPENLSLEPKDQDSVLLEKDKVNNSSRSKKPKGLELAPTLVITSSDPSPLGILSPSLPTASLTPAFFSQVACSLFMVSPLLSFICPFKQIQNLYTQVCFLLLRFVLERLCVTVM
# How it was run: as §1
# ETV2 = target: T10, ETV2 (Homo sapiens, UniProt O00321 1-342); details: protein: recombinant; tags: N-terminal GST; dsDNA, one strand shown
# T10 sequence: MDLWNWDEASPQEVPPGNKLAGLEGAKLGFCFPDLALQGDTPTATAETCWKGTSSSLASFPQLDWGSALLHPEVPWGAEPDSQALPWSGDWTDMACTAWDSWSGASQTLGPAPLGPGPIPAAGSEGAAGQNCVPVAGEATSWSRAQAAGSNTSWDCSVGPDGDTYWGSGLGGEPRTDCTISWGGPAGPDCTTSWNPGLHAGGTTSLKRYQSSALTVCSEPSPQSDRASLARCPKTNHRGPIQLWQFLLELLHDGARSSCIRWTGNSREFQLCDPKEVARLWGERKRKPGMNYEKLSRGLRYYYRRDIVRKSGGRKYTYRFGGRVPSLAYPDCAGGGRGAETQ
# How it was run: as §1
# ELF3 = target: T11, ELF3 (Homo sapiens, UniProt P78545 1-371); details: protein: recombinant; tags: N-terminal GST; dsDNA, one strand shown
# T11 sequence: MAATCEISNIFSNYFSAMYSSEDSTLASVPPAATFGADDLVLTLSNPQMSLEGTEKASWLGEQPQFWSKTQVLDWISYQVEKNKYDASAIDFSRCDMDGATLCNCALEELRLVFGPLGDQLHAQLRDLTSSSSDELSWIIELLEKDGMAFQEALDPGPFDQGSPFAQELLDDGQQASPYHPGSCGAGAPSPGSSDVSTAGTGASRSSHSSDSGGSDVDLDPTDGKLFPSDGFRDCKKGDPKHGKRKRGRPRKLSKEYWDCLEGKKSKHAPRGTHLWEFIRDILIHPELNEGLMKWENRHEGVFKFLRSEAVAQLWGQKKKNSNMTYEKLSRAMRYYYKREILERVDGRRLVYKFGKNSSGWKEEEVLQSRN
# How it was run: as §1
# CRX = CRX (Homo sapiens, UniProt O43186 1-299); details: protein: recombinant; tags: N-terminal GST; dsDNA, one strand shown
# How it was run: as §1
# ETV1 = ETV1 (Homo sapiens, UniProt P50549 1-477); details: protein: recombinant; tags: N-terminal GST; dsDNA, one strand shown
# How it was run: as §1
# Chain of ETV1 (P50549 whole entry): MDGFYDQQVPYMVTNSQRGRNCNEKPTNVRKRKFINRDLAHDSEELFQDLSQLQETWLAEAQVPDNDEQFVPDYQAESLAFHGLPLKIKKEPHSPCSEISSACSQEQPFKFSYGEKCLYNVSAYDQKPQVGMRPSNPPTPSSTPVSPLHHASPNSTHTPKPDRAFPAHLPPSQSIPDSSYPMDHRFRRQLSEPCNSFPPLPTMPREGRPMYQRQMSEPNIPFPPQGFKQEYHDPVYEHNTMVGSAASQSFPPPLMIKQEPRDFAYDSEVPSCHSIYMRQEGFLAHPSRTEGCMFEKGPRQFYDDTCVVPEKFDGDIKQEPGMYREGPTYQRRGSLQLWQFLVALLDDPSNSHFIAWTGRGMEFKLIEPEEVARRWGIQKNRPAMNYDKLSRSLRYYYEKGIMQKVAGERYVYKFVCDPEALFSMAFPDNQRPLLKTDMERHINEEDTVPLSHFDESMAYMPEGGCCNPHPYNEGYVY
# Chain of ELF1 (P32519 whole entry): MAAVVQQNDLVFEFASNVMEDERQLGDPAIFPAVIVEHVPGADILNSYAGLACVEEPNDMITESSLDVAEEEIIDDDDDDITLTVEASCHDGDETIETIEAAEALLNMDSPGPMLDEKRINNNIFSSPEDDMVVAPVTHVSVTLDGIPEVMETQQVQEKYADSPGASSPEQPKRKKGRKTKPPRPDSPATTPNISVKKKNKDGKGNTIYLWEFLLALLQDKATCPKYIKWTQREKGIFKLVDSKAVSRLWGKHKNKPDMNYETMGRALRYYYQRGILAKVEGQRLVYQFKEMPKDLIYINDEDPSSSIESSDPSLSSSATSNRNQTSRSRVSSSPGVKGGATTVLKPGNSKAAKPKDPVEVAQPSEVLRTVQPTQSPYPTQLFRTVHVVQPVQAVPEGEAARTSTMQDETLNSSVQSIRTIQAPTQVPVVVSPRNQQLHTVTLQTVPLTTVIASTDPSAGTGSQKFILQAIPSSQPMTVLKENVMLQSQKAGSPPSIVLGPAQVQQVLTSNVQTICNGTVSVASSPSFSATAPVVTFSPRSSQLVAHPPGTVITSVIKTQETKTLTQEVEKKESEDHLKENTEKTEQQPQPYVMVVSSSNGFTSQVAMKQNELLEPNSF
# Chain of SPIB (Q01892 whole entry): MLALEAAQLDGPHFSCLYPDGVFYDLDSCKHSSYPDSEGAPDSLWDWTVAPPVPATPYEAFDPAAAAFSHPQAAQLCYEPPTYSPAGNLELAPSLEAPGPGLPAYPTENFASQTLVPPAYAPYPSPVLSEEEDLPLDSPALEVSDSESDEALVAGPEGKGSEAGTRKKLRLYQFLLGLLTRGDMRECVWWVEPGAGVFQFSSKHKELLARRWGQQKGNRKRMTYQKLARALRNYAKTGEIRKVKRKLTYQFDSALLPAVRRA
# Chain of HSF1 (Q00613 whole entry): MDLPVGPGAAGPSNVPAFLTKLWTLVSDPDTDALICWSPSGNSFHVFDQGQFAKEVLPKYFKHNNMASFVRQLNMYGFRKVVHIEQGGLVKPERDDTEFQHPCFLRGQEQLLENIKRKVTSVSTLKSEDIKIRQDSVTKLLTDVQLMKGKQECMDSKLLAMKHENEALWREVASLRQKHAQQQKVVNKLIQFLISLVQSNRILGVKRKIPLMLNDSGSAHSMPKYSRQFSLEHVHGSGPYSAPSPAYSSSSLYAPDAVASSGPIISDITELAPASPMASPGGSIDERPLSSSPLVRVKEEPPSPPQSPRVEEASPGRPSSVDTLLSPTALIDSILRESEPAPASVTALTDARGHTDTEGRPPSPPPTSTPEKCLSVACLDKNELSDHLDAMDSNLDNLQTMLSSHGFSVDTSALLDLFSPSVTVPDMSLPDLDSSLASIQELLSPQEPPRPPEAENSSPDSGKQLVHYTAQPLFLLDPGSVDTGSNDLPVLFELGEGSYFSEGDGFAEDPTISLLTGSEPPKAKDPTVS
# Chain of ETV5 (P41161 whole entry): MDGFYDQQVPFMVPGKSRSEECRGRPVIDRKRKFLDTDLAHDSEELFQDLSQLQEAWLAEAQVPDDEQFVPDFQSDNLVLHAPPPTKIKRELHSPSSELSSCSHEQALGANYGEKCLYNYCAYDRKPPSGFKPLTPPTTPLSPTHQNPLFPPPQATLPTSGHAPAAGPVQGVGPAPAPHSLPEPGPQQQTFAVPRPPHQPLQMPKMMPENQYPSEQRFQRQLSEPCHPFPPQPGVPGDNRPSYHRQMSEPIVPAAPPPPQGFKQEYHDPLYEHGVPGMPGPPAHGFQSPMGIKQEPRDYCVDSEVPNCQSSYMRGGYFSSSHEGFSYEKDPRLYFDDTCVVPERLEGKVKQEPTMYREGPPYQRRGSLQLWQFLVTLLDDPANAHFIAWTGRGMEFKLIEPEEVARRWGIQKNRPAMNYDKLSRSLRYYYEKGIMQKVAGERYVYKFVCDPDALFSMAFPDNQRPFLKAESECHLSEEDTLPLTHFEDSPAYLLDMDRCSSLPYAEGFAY
# Chain of ELF4 (Q99607 whole entry): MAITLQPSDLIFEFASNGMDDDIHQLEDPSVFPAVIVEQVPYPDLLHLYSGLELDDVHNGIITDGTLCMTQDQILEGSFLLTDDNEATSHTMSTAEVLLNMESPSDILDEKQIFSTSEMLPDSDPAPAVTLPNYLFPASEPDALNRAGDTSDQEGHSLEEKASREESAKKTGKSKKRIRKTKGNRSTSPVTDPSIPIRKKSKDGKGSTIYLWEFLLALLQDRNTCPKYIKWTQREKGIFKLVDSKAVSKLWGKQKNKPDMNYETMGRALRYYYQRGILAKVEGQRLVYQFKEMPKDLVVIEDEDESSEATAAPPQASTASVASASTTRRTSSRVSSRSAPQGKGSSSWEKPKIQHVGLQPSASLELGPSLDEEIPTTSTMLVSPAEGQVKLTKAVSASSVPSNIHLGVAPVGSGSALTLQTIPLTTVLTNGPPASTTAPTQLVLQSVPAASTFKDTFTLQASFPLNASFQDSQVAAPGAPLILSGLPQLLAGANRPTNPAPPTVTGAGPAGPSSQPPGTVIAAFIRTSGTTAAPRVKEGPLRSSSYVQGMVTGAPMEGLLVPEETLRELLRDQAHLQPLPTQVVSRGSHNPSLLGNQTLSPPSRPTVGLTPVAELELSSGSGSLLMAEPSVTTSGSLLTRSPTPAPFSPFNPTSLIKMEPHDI
# Chain of CRX (O43186 whole entry): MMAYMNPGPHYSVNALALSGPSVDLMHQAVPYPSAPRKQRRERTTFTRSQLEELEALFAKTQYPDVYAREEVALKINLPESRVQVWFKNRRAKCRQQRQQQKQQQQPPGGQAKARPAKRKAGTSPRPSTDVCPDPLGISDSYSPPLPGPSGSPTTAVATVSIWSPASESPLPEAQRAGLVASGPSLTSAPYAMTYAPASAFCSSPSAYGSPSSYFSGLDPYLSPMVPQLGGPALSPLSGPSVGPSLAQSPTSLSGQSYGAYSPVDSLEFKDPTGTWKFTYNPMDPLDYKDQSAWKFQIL
sequence,measurement,setting,value
CGATTC,binding signal,FLI1,"1.31 fold enrichment (6-mer frequency, TF over GST control)"
same,binding signal,ELK1,"1.21 fold enrichment (6-mer frequency, TF over GST control)"
same,binding signal,GABPA,"1.23 fold enrichment (6-mer frequency, TF over GST control)"
same,binding signal,ERG,"1.12 fold enrichment (6-mer frequency, TF over GST control)"
same,binding signal,ELF1,"1.24 fold enrichment (6-mer frequency, TF over GST control)"
same,binding signal,EHF,"1.17 fold enrichment (6-mer frequency, TF over GST control)"
same,binding signal,SPI1,"1.2 fold enrichment (6-mer frequency, TF over GST control)"
same,binding signal,SPIB,"1.24 fold enrichment (6-mer frequency, TF over GST control)"
same,binding signal,ELK3,"1.15 fold enrichment (6-mer frequency, TF over GST control)"
same,binding signal,FEV,"1.06 fold enrichment (6-mer frequency, TF over GST control)"
same,binding signal,ETV5,"1.19 fold enrichment (6-mer frequency, TF over GST control)"
same,binding signal,HSF1,"1.35 fold enrichment (6-mer frequency, TF over GST control)"
same,binding signal,SPIC,"1.18 fold enrichment (6-mer frequency, TF over GST control)"
same,binding signal,ELF4,"1.24 fold enrichment (6-mer frequency, TF over GST control)"
same,binding signal,ELK4,"1.28 fold enrichment (6-mer frequency, TF over GST control)"
same,binding signal,ETV2,"1.06 fold enrichment (6-mer frequency, TF over GST control)"
same,binding signal,ELF3,"1.22 fold enrichment (6-mer frequency, TF over GST control)"
same,binding signal,CRX,"1.09 fold enrichment (6-mer frequency, TF over GST control)"
same,binding signal,ETV1,"1.25 fold enrichment (6-mer frequency, TF over GST control)"
